Compound activity as filed in PubChem BioAssay.
Most compounds without a hit are left out; they make up all but 1.8% or so of the library.
HEK293 tox: cytotoxic in the GLP-1 receptor inverse agonist counter-screen; HEK293 cAMP-luciferase reporter cells, luminescence, 24 h; Potency, µM (top dose mostly 38.3 µM), for the others: at the highest dose activity change, negative = inhibition, most hits filed as inhibitors; 410,000 compounds, 0.13% hits;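 further: loss of luciferase light is scored as toxicity; on the % scale 0 is the no-effect control and ±100 the full control effect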
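Seeding density was 200 cells/uL; after overnight-length (12 h) culture, 23 nL compounds went on for 24 h at 37 °C. Readout used a luciferase detection reagent, luminescence taken after 12 min at room temperature.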
GLP-1R agonist: agonists of human GLP-1 receptor. P43220. HEK293 GLP-1R CRE-luciferase, luminescence, 4-6 h; cells express a hypersensitive GLP-1R form. Potency, µM (doses to about 45.6 µM), inactives show top-dose activation, most hits filed as activators. 380,000 compounds, 0.007% hits; further: % of control where 0% means no effect
PTHR1 agonist: activates the human parathyroid hormone receptor PTHR1. Q03431. HEK293 GP2 PTHR1 cells, GloSensor cAMP luminescence, 1 h. 410,000 compounds, 0.075% hits. Potency, µM (series often up to 115 µM), for the others: at the highest dose activation, actives largely listed as activators; further: nearly all actives have a fitted effect of over 55% in size
Target sequence (Q03431 whole entry, looked up): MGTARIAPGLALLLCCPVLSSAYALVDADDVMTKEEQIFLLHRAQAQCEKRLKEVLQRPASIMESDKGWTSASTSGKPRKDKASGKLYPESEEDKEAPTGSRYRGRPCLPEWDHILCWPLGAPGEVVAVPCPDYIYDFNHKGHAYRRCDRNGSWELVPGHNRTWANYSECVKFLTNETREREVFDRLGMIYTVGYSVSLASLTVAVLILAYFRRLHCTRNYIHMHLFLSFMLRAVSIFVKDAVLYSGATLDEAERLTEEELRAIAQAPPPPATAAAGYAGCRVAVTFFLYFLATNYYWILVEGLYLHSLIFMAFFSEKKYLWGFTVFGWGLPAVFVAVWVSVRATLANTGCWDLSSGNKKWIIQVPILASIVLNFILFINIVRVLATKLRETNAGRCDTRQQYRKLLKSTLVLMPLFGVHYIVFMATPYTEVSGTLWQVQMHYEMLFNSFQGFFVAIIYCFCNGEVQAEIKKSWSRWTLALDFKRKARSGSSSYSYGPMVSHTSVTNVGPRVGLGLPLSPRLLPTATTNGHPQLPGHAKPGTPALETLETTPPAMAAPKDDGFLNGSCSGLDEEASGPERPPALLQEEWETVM
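HEK-293-derived GP2 cells expressing PTHR1 and a GloSensor cAMP reporter, 3,000/well, plated overnight, given luciferin plus IBMX (each 0.5 mM as added) for 1 h at 37 °C, then compound for 1 h at 37 °C. Luminescence was read after 15 min at room temperature.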
GCN5L2 inh: inhibitors of human GCN5L2 histone acetyltransferase. Q92830. GCN5L2 HAT assay, ThioGlo1 CoA-SH fluorescence. Potency, µM (titrated, usually from 58.9 µM), inactives show top-dose activity change, negative = inhibition, hits mostly inhibitors. 390,000 compounds, 0.21% hits. AID 504327; further: on the % scale 0 is the no-effect control and ±100 the full control effect
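Compounds, pin-transferred from DMSO stocks, meet 20nM GCN5L2 for 15 min before the reaction begins with H3(1-25) peptide (75uM) and acetyl-CoA (70uM). Thiol-reactive ThioGlo1 reports CoA release over 20 min at room temperature.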
RGS4 inh: blocks human RGS4-accelerated GTP hydrolysis | 390,000 compounds, 0.039% hits | Potency, µM (series often up to 114 µM), without a hit: top-dose activity change, negative = inhibition, usual class: inhibitors | Transcreener GDP fluorescence polarization, RGS4-accelerated GTP hydrolysis | AID 504845; further: on the % scale 0 is the no-effect control and ±100 the full control effect; nearly all actives have a fitted effect of over 75% in size
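MLSMR compounds (23 nl, pin-transferred) preincubated 10 min at room temperature with a 500nM (2x) first reagent, then RGS4 at 900nM (2x) plus Transcreener GDP mix added; fluorescence polarization (620/688 nm) read before and after 90 min at 30 °C.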
GLP1R inv ag: acts as inverse agonist at human GLP-1 receptor; 410,000 compounds, 1.6% hits; Potency, µM (titrated, usually from 38.3 µM), without a hit: top-dose activity change, negative = inhibition, actives largely listed as inhibitors; AID 624417; HEK293 GLP-1R CRE-luciferase, luminescence, 24 h; GLP-1R form is constitutively active; further: on the % scale 0 is the no-effect control and ±100 the full control effect; nearly all actives have a fitted effect of over 55% in size
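Assay principle: reduced luminescence from a cAMP-responsive reporter in HEK293 cells co-expressing a constitutively active GLP-1R. Conditions: 24 hr compound incubation, 37 deg C, 5% CO2.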
An asterisk follows results filed as active; i = inactive; ? = inconclusive; nt = no result given; ! = a repeat was not active; [ ] = dose if it differs, or a comment. The call rests on the fitted dose curve; in most records, active means well fitted curve in the direction sought with a large enough effect; inconclusive means small, poorly fitted or top-dose-only effect, or another doubt; inactive means no such curve, though single readings can be large; an effect the other way counts as inactive or inconclusive. Potency means the concentration at half of the fitted maximal effect.

SMILES	HEK293 tox	GLP-1R agonist	PTHR1 agonist	GCN5L2 inh	RGS4 inh	GLP1R inv ag
Cn1cc(/C=N/n2cnc3scc(-c4ccccc4)c3c2=O)c2ccccc21	?	-7.5%	-5.2%	35.0%	8.0%	5.01µM*
COc1ccc(CCNC(=O)COC(=O)Cc2ccccc2)cc1	-2.7%	2.8%	i	2.6%	27.7%	0.7%
COc1cccc(C2CC3C(=O)C=CC2N3Cc2ccccc2)c1 (stereo not given)	-22.4%	10.5%	-96.1%	1.2%	-33.2%	?
Cc1ccc2c(c1)C1(CCN(CCc3nc(-c4ccccc4)oc3C)CC1)OC(=O)N2	nt	nt	nt	-24.2%	nt	nt
Oc1ccc2c3c1O[C@H]1c4oc5ccccc5c4C[C@]4(O)[C@H](C2)N(CC2CC2)CC[C@@]314	nt	nt	nt	-10.8%	i	nt
O=C(COc1ccc(Cl)cc1)N(c1ccc(Cl)cc1)C1CN2CCC1CC2 (stereo not given)	?	3.2%	i	2.2%	-30.2%	8.91µM*
COCCCn1c(N)c(C(=O)OCCOC)c2nc3ccccc3nc21	392.2%	17.7%	i	?	-12.6%[11.4 µM]	38.7%
CCc1c(C2(O)CCCCC2)[nH]c2ccc(C(F)(F)F)cc12	?	8.3%	-25.2%	-10.7%	-22.8%	2.24µM*
CCCCc1nc2ccccc2c(=O)n1-c1ccc(O)cc1	-8.2%	26.7%	i	-3.9%	-15.6%	2.24µM*
c1ccc(COc2ncnc3c2ncn3CCCN2CCN(Cc3cccc4ccccc34)CC2)cc1	?	-6.9%	-29.1%	nt	nt	3.55µM*
CC[C@@H](CO)NC(=O)[C@@H]1C=C2c3cccc4c3c(cn4C)C[C@H]2N(C)C1	4.1%	-0.4%	-30.3%	?	18.9µM*!	-10.4%
CCOC(=O)[C@]12Cc3ccc(C)cc3[C@H]1N(C1CCCCC1)C(=O)c1cc(OC)ccc12	11.2µM*	-12.0%	-96.2%	nt	nt	?
CCC(=O)NC1=C(Cl)C(=O)C(NC(=O)CC)=C(Cl)C1=O	?	-11.1%	-55.6%	28.2µM*	-131.7%	?
COC(=O)C1=C(c2ccc(-c3ccccc3)c(F)c2)C[C@@H]2CC[C@H]1N2C(=O)N1CCC(C)CC1	14.6%	10.0%	-28.5%	-14.5%	7.8%	?
O=C1C=CC2C3C(=O)N(c4ccccc4)C(=O)C3C1N2Cc1ccccc1 (stereo not given)	10µM*	-17.8%	-43.5%	nt	?	?
[2H]c1c([2H])c([2H])c(-c2nc(N3CCCCCC3)sc2C(=O)c2ccccc2)c([2H])c1[2H]	15.1%	-0.7%	-11.0%	-7.3%	21.3%	2µM*
C=CC[C@H](CC(=O)N(CCO)Cc1ccccc1)C(=O)N[C@H](COC(=O)[C@@H](CC=C)Cc1ccc(F)cc1)Cc1ccccc1	-13.6%	-0.3%	-15.8%	-11.5%	1.4%	2.1%
COC(=O)C1=C(c2ccc(-c3ccccc3)c(F)c2)C[C@@H]2CC[C@H]1N2C(=O)N1CCCCC1	2.0%	6.0%	-47.6%	-13.7%	17.5%	11.2µM*
Oc1ccc2c3c1OC1C(O)C=CC4[C@@H](C2)NCC[C@]314 (stereo not given in full)	nt	-1.6%[96 µM]	nt	nt	nt	nt
ClC1=C(Cl)[C@]2(Cl)[C@@H]3[C@@H]4C[C@@H]([C@H]5O[C@@H]45)[C@@H]3[C@@]1(Cl)C2(Cl)Cl	nt	13.4%[96 µM]	nt	nt	nt	nt
Cc1ncc(CO)c2c1Oc1nc(-c3ccccc3Cl)nc(SCc3ccccc3F)c1C2	1.7%	nt	-50.5%	-7.4%	6.4%	3.2%
CC(O)CN1CCN(CC(=O)[O-])CCN(CC(=O)[O-])CCN(CC(=O)[O-])CC1.[Gd+3] (stereo not given)	nt	0.8%	nt	nt	nt	nt
COC(=O)C1=C(c2ccc(-c3ccccc3)c(F)c2)C[C@@H]2CC[C@H]1N2C(=O)N1CCCC1	-9.8%	1.1%	-27.2%	-6.9%	-7.3%	?
COC(=O)C1=C(C)N(Cc2ccccc2)C(=NCc2cccc(C(F)(F)F)c2)N[C@H]1c1cccc(F)c1	22.4µM*	-20.9%	-13.9%	?	5.8%	?
CN(C)C(Cc1ccccc1)C(=O)c1c[nH]c2ccccc12 (stereo not given)	1.4%	-4.6%	i	-12.3%	-10.0%	12.6µM*
SMILES	HEK293 tox	GLP-1R agonist	PTHR1 agonist	GCN5L2 inh	RGS4 inh	GLP1R inv ag
C[C@@]12CC3CC(N)(C1)C[C@@](C)(C3)C2	nt	nt	nt	7.0%[21.4 µM]	nt	nt
Cc1ccc(NC(=O)N(Cc2ccc3c(c2)OCO3)C2CCN(Cc3ccccc3)CC2)cc1Cl	-25.0%	nt	-7.2%	-12.0%	-12.5%	12.6µM*
CCC(C)NCCOc1ccc(C(C)(C)c2ccccc2)cc1 (stereo not given)	?	8.7%	-9.9%	-1.2%	12.4%	5.01µM*
CCC(C)(C)O	nt	nt	nt	5.5%	nt	nt
Cc1c(CC(=O)N2C[C@H]3C[C@@H](C2)c2cccc(=O)n2C3)c(=O)oc2cc(O)c(Cl)cc12	270.1%	5.2%	i	20µM*	0.8%	1.6%
COC(=O)C1C=C2c3cccc4[nH]cc(c34)CC2N(C)C1 (stereo not given)	nt	nt	nt	-8.1%	nt	nt
CC(C)n1cnc2c(C(=O)N[C@H]3CN4CCC3CC4)cc(Cl)cc21	nt	nt	nt	1.6%	4.74µM*	nt
O=c1c2ccccc2nc(N2CCCC2)n1-c1ccccc1	-9.3%	14.6%	-19.1%	-11.0%	-5.4%	3.16µM*
COc1cc([C@@H]2c3cc4c(cc3C[C@H]3COC(=O)[C@@H]32)OCO4)cc(OC)c1O	nt	nt	nt	nt	-10.3%	nt
CCCOc1ccc(C(=O)Nc2ccc(-c3cc4ccccc4oc3=O)c(C)c2)cc1	-13.0%	nt	-55.8%	-8.5%	-2.7%	?
Cn1c(O)c(/C=N/Nc2ccccc2)c(=O)n(C)c1=O	?	9.2%	i	-22.9%	-13.3%	10µM*
CCOP(=O)(OCC)C(NC(=O)Nc1ccc(C)c(Cl)c1)c1ccccc1 (stereo not given)	-5.5%	10.3%	-4.5%	-5.8%	-21.3%	?
O=c1c2ccccc2nc(-c2ccccc2)n1-c1cccc(O)c1	-11.7%	-1.1%	i	-0.3%	7.6%	1µM*
C=CCc1cc(OC)c2c(c1OC)OCO2	nt	nt	nt	-4.8%	nt	nt
CC(C)=CCc1c(O)cc2c(c1O)C(=O)CC(c1ccc(O)cc1)O2 (stereo not given)	-7.3%	7.4%	-10.2%	?	1.2%	12.6µM*
COC1(C)CC(c2ccccc2)c2c(c3ccccc3oc2=O)O1 (stereo not given)	nt	nt	nt	27.0%	nt	nt
Cc1ccc(NC(=O)N(Cc2ccc3c(c2)OCO3)C2CCN(Cc3ccccc3)CC2)cc1C	-0.6%	nt	i	-14.4%	21.0%	?
COc1cc2oc(=O)c(CC(=O)N3C[C@H]4C[C@@H](C3)c3cccc(=O)n3C4)c(C)c2cc1Cl	0.1%	0.0%	-39.8%	nt	-1.6%	-4.7%
